# Screening data deposited in PubChem by National Center for Advancing Translational Sciences (NCATS).
# Pf Dd2 inh – Plasmodium falciparum Dd2 growth inhibition. Potency, µM (series often up to 28.9 µM), for inactives: at the highest dose activity, negative = inhibition, hits mostly inhibitors. 4.3% of 120,000 active. P. falciparum Dd2 growth, SYBR Green, 72 h. AID 1347417; active = well fitted inhibition curve with a large enough effect;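 also: plate controls were DMSO vehicle for no effect and reference drug for full effect; nearly all actives have a fitted effect of over 65% in size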
#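 Infected erythrocytes (Dd2, 0.3% parasitemia, 2.5% hematocrit final) are added to compound in RPMI-1640/Albumax II medium, grown 72 h at 37C in low oxygen, then lysed with saponin/Triton-X containing SYBR Green and read by fluorescence.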
# Starred values were filed as active, the others as inactive; i = inactive; [ ] = remark or other dose. The entries come from a sample that favours hits as a whole. Potency is read from the fitted curve at half-maximal effect.
SMILES,Pf Dd2 inh
COc1cccc(CN2C(=O)OC3(CCN(C(=O)c4ccn(C)n4)CC3)C2(C)c2cccnc2)c1 (stereo unspecified),i
OCc1cccc(-c2ccc3ncc(Nc4cccnc4)n3n2)c1,-4%[44.1 µM]
Cc1ccn2c(Nc3ccccc3C)c(-c3ccccc3)nc2c1,i
O=C(Nc1ccccc1)[C@H]1CN2CCC1C[C@@H]2Cn1cc(C2(O)CCCCC2)nn1 (stereo partly specified),i
CCNc1ccc(-c2nc(-c3ccccn3)no2)cc1[N+](=O)[O-],-14%
O=C(NC1CCN(c2cc(-c3cccs3)[nH]n2)C1)c1ccncc1 (stereo unspecified),i
CC[C@H]1CN2CC[C@H]1C[C@@H]2CN(Cc1ccc(SC)cc1)Cc1ccc(SC)cc1,3.5µM*
Fc1cccc(CN2CCNc3cc(Nc4ccccc4)ncc3C2)c1,-18%[44.1 µM]
Cc1ccc([C@H]2CN(C(=O)c3[nH]nc(N)c3-c3ccccc3)C[C@@H]2N)o1,6%
COCCNC(=O)[C@@H](C)C1CC[C@@]2(C)CC[C@H](NC(=O)COc3ccccc3)[C@@H](C)[C@@H]2[C@H]1O (stereo partly specified),-8%
CC(C)c1ccc(CC(=O)N2CCCc3ncc(C(=O)Nc4cccc(Cl)c4)cc32)cc1,13µM*
CN1C(=O)C2(Cc3ccccc31)CN(C(=O)c1ccc(Cl)cc1)C2,-19%
COc1ccc(-c2nc(C(C)C)nc3c2CCN(C(=O)c2ccccc2)CC3)cc1,-17%
CCOc1ccc(N2C(=O)N(Cc3ccc(C)cc3C)c3ccccc3S2(=O)=O)cc1,10µM*
COCCN1Cc2ccc(NCc3ccccc3)nc2C(C)(C(=O)NCc2ccccc2)C1 (stereo unspecified),-26%
COC(=O)[C@H](Cc1ccc(OC)cc1)NC(=O)[C@@H]1CN(S(C)(=O)=O)CCN1S(=O)(=O)c1ccccc1,20%
CN1CCNc2cc(NCc3ccccc3)ncc2C1,-1%[44.1 µM]
O=C1NC2(CCCN(Cc3ccccc3)C2)Oc2ccccc21 (stereo unspecified),13µM*
CCc1ccc(OCCCSc2nc(-c3ccc(C(C)(C)C)cc3)nc3cc(=O)[nH]n23)cc1,11µM*
CC(c1ccc2c(c1)OCCO2)N(C)C(=O)c1ccc2nccn2c1 (stereo unspecified),9%
COc1ccc(-c2nc3ccccc3o2)cc1NC(=O)COc1cc(C)cc(C)c1,i
COc1cc(F)ccc1-c1ccc2ncn(C3CC3)c(=O)c2n1,-18%[44.1 µM]
CCCNc1ncnc2onc(C)c12,-4%
CCNC(=O)NC[C@H]1C[C@@H]2CCN1C[C@@H]2c1cc(-c2ccccc2)nc(C)n1,-9%[44.1 µM]
CC(C)NC(=O)C1CN(c2ccccc2)C(=O)N1 (stereo unspecified),13%[44.1 µM]
SMILES,Pf Dd2 inh
CCn1ncc(N2CCC(NC(=O)c3ccc(C)c(C)c3)CC2)cc1=O,-10%
CC(=O)N1CC2(Cc3ccccc31)CN([S+](C)(=O)[O-])C2,4%[44.1 µM]
O=C(c1cccc(Cl)c1)N1CCN(c2cc(-c3ccccc3)[nH]n2)CC1,i
C#C[C@H]1CN2CC[C@H]1C[C@@H]2CNC(=O)Nc1cccc(SC)c1,i
CC(=O)N1CCN(C(=O)c2cccc(-c3ccco3)c2)CC(O)C1 (stereo unspecified),-8%
COC(=O)[C@H](Cc1ccc(OC)cc1)NC(=O)[C@H]1CN(C(=O)Nc2ccccc2)CCN1C(=O)C1CCCCC1,i
Cc1nc2cc(C(=O)NC3CCCCCC3)ccc2n1-c1ccc(Br)cc1,18%
Cc1ccc2nc(SCCC(=O)N3CC[C@@](C)(O)[C@@H](O)C3)cc(C)c2c1,8%
CCc1cc(=O)n(CC(=O)Nc2ccc3c(c2)OCO3)c(-c2cccc(F)c2)n1,i
CCOc1ccccc1NC(=O)N1CCC(Cc2noc(C3CCOCC3)n2)C1 (stereo unspecified),7.9µM*
COc1cccc(CN2CC[C@@]3(O)CCNC[C@H]3C2)c1OCCCn1ccnc1,4µM*
O=C(NCc1cccnc1)[C@@H]1C[C@@H](O)CN1C1CCN(C(=O)CCc2ccccc2)CC1,-1%
CC1=C[C@@H](CN(C)Cc2cccnc2)[C@H](C(C)C)C[C@H]1Cc1nnc(-c2ccc([N+](=O)[O-])cc2)o1,4.5µM*
Cc1ccccc1NC(=O)N1CCCC(Cn2c(C3CC3)nc3cccnc32)C1 (stereo unspecified),i
CC(C)NC(=O)C[C@@H]1C[C@H]2O[C@H](CNC3CCC(F)(F)CC3)[C@@H](O)[C@H]2O1,31%[44.1 µM]
COc1ccc(N2CC(c3noc(-c4cc(F)ccc4F)n3)CC2=O)cc1 (stereo unspecified),67%
COc1ccc(NC(=O)N[C@H]2C[C@@H](C(=O)N[C@H](Cc3c[nH]c4ccccc34)C(N)=O)N(C(=O)C3CC3)C2)cc1,-14%
CC(=O)N1CCC(c2nn(-c3ccccc3)c(=O)[nH]2)CC1,-24%[44.1 µM]
CN(C)c1nc2c(c(=O)[nH]1)CCN(Cc1ccc(F)c(Cl)c1)CC2,-1%[5.79 µM]
COc1ccc(-c2nc3c(c(=O)[nH]2)CCN(C(=O)c2cc(Cl)ccc2OC)C3)cc1,10µM*
COc1ccc(CN2CCC3(CC2)C(=O)NCN3Cc2ccc(Cl)cc2)cc1,3.2µM*
O=C(c1n[nH]c(=O)c2ccccc12)N1CCC(Cc2noc(C3CCOCC3)n2)C1 (stereo unspecified),6%
Cn1nc(-c2ccc(F)cc2)cc1[C@H]1CN2CC[C@H]1C[C@@H]2CNC(=O)c1cccs1,13µM*
COc1cccc(CC(=O)N2CC(C(=O)NCCc3ccncc3)C3(CCOCC3)C2)c1 (stereo unspecified),-14%
CCN1C(=O)N(c2ccc(C(C)=O)cc2)S(=O)(=O)c2ccccc21,31%
SMILES,Pf Dd2 inh
Cc1nc(-c2ccc(F)cc2)cc([C@H]2CN3CC[C@H]2C[C@@H]3CNS(=O)(=O)Cc2ccccc2)n1,i
Cc1noc(-c2cn(C3CCN(C(=O)c4cccc(Cl)c4)CC3)nn2)n1,-25%
CCCCC(=O)N1CC(=O)Nc2ccc(F)cc2C1c1ccc(F)cc1 (stereo unspecified),7.9µM*
O=C(NC(=O)c1cccc(F)c1)Nc1ccc(-c2cc(C(F)(F)F)nn2-c2ccccc2)cc1,-18%
O=C1NC2(CCN(Cc3ccc(C(F)(F)F)cc3)C2)Oc2ccccc21 (stereo unspecified),i
CN(C)C(=O)c1ccnc(-c2nnc3ccc(NCCN4CCOCC4)nn23)c1,44%[44.1 µM]
NC1CCCN(Cc2ccccc2F)C1 (stereo unspecified),-20%
c1ccc(Nc2cc3c(cn2)CN(CC2CC2)CCN3)cc1,13µM*
O=C(NC1CC1)[C@@H]1C[C@H](Oc2cccnc2)CN1C(=O)CCc1ccccc1,30%
COc1ccc(-c2cc([C@H]3CN4CC[C@H]3C[C@@H]4CNS(=O)(=O)c3ccccc3)n(C)n2)cc1,i
CCc1ccc(NC(=O)Cn2nc3n(c2=O)CCCCC3)cc1,13%
COCCNC(=O)[C@H]1C[C@H](Oc2ccccc2)CN1C(=O)NCCc1ccccc1,i
O=C1NCN(Cc2ccc(Cl)cc2)C12CCN(Cc1ccncc1)CC2,i
CNC(=O)[C@@H](c1ccccc1)N1CCC[C@H]1C(=O)N1CCC[C@@H]1COC,4%[44.1 µM]
